Screening data: PubChem, National Center for Advancing Translational Sciences (NCATS)
Cycloheximide cs: counter-screen for Shiga toxin inhibitors: cycloheximide protein synthesis inhibition; cell reporter, cycloheximide protein synthesis inhibition counterscreen; max response, %; 12% of 300,000 active; AID 2314; in the data active means max response mostly above about 13%, no sharp cut-off; inactive means mostly below about 14%; further: read at 38.3 µM for the half of the compounds with a filed dose
Shiga inhibitor: inhibitors of Shiga toxin in Vero cells. Vero cells, Shiga toxin protein synthesis inhibition reporter. inhibition, % at 38.7 µM. 9.2% of 290,000 active; in the data active means inhibition mostly above about 28%, no sharp cut-off; inactive means mostly below about 43%
SARS PLpro yeast: blocks SARS-CoV papain-like protease in a yeast assay; S. cerevisiae expressing SARS-CoV PLpro, growth rescue; Potency, µM (highest dose often 32.9 µM), most hits filed as activators; 0.19% of 330,000 active; AID 485353; calls by dose curve; further: nearly all actives have a fitted effect of over 55% in size
NS1 function inh: influenza NS1 inhibition. Potency, µM (highest dose often 46.1 µM). 0.4% of 270,000 active. AID 2326; calls by dose curve; further: actives are rising curves; nearly all actives have a fitted effect of over 50% in size
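OD600 was taken as the measure of yeast growth restored by compound in an NS1-expressing S. cerevisiae strain. Cells had been washed out of glucose medium and diluted 1:100 into galactose -URA medium, pH 6.0.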
LmPK inh: blocks Leishmania mexicana pyruvate kinase activity | Q27686 | purified LmPK, Kinase-Glo ATP luminescence, 1 h | Potency, µM (highest dose often 57.5 µM), actives largely listed as inhibitors | 0.37% of 290,000 active | AID 1721
Target sequence (Q27686 whole entry, looked up): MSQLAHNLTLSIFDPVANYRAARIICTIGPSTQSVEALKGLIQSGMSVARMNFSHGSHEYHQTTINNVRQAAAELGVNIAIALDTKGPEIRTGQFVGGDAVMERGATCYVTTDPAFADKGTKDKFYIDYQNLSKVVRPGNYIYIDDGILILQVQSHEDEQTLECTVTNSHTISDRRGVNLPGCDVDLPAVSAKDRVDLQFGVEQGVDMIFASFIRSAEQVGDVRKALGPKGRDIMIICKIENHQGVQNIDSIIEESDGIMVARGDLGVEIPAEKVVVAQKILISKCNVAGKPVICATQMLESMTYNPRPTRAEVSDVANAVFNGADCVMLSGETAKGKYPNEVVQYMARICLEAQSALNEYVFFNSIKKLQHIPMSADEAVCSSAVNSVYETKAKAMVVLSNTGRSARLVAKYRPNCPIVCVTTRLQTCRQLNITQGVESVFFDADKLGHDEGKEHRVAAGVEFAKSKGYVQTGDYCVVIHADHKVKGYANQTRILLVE
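ATP generated from ADP (0.1 mM) and PEP (0.5 mM) by 0.1 nM LmPK over 1 h at room temperature (pH 7.2 imidazole buffer) was detected by coupled luciferase luminescence. Values were normalized to uninhibited and no-enzyme wells.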
Tb PYK inh: inhibitors of Trypanosoma brucei pyruvate kinase. Potency, µM (highest dose often 76.8 µM), hits mostly inhibitors. TbPYK enzyme, Kinase-Glo Plus ATP luminescence, 45 min. AID 624173. 0.12% of 410,000 active. Q57TT1; further: nearly all actives have a fitted effect of over 50% in size
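Screened from lowest to highest concentration, compounds were pinned into TbPYK/substrate mixtures, and ADP (130 uM final) was added. Plates sat at room temperature for 45 min prior to Kinase-Glo Plus detection by luminescence.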
Of the large screens only hits and unclear results are named; the others gave an inactive call. The sample as a whole holds a higher share of hits than the screen did. Unless noted, the call rests on the fitted dose curve; in most records, active means well fitted curve in the direction sought with a large enough effect; inconclusive means small, poorly fitted or top-dose-only effect, or another doubt; inactive means no such curve, though single readings can be large; an effect the other way counts as inactive or inconclusive.

OC(COc1ccc2ccccc2c1)CN1CCCC1 (configuration not stated)	Cycloheximide cs 18.2
COc1cccc(OC)c1C(=O)Nc1nc(COc2ccccc2)cs1	none
COc1ccccc1/C=C/C=C1\Oc2c(ccc(O)c2CN(C)C)C1=O	Cycloheximide cs 13
CN(C)c1ccc(/C=N/NC(=O)c2ccn(C)n2)cc1	Cycloheximide cs 33, Shiga inhibitor 34
CCOC(=O)C1(Cc2cccc(F)c2)CCN(C(=O)c2cnccn2)CC1	none
O=C(NCc1ccc2c(c1)OCO2)c1ccc(Br)s1	Cycloheximide cs 12
Cc1ccccc1CNC(=O)Cn1cc2c(n1)-c1c(oc(C(=O)N3CCCC3)c1C)CC2	none (no result: Cycloheximide cs, Shiga inhibitor, SARS PLpro yeast, NS1 function inh, LmPK inh)
CCS(=O)(=O)Nc1ccc(C2=NN(S(C)(=O)=O)C(c3cccs3)C2)cc1 (configuration not stated)	Cycloheximide cs 21 (no result: NS1 function inh)
O=C(CCCCl)NC(=S)Nc1ccc(CN2CCOCC2)cc1	Cycloheximide cs 13
O=C(CSc1nccn1Cc1ccccc1)NCc1ccccc1Cl	none (no result: Cycloheximide cs, Shiga inhibitor, SARS PLpro yeast, NS1 function inh, LmPK inh)
COc1cccc(C(=O)Nc2cccc(C(=O)OCc3cc(=O)n4c5c(sc4n3)CCCC5)c2)c1	none (no result: Cycloheximide cs, Shiga inhibitor, SARS PLpro yeast, NS1 function inh, LmPK inh)
Cc1ccc(CNC(=O)c2sc3nc4n(c(=O)c3c2C)CCCC4)cc1	none (no result: Cycloheximide cs, Shiga inhibitor, SARS PLpro yeast, NS1 function inh, LmPK inh)
O=C(/C=C/c1cccs1)Nc1ccc([N+](=O)[O-])cc1	Cycloheximide cs 48, Shiga inhibitor 30
O=C(N/N=C/c1ccc(OCc2ccc(F)cc2)cc1)c1ccccc1	none (no result: NS1 function inh)
O=C(Nc1ccccc1Cl)c1cc2ccccc2o/c1=N\O	Cycloheximide cs 41, Shiga inhibitor 123
CCC(CC)C(=O)Nc1cccc(-c2cn3cccnc3n2)c1	none (no result: Cycloheximide cs, Shiga inhibitor, SARS PLpro yeast, NS1 function inh, LmPK inh)
CCCCC(=O)Nc1ncc(Br)s1	Cycloheximide cs 11
Cc1ccc(NC(=O)CCOc2ccccc2)c(C)c1	Cycloheximide cs 13.0
Oc1ccc(/C=N/Nc2ncnc3nc[nH]c23)cc1	Cycloheximide cs 35
O=c1c(O)c(-c2ccc(O)c(O)c2)oc2cc(O)cc(O)c12	Cycloheximide cs 30
CC(=O)c1ccc(NC(=O)COc2ccccc2-c2nc(C)no2)cc1	none (no result: Cycloheximide cs, Shiga inhibitor, SARS PLpro yeast, NS1 function inh, LmPK inh)
Cc1cc(C(=O)COC(=O)c2n[nH]c3ccccc23)c(C)n1CC1CCCO1 (configuration not stated)	Cycloheximide cs 38
CC(=NNc1ccc([N+](=O)[O-])cn1)c1ccccc1	none (no result: Cycloheximide cs, Shiga inhibitor, SARS PLpro yeast, NS1 function inh, LmPK inh)
CCCCS(=O)(=O)N1CCCC(C(=O)Oc2ccc(Cl)cc2)C1 (configuration not stated)	none
C=C1N[C@]2(C(=O)COC(C)=O)[C@@H](C[C@H]3[C@@H]4CCC5=CC(=O)C=C[C@]5(C)[C@H]4[C@@H](O)C[C@@]32C)O1	none (no result: Cycloheximide cs, Shiga inhibitor, SARS PLpro yeast, NS1 function inh, LmPK inh)
Cc1cccc(NC(=O)c2cnc3sccn3c2=O)c1C	Cycloheximide cs 24, Shiga inhibitor 66 (no result: Tb PYK inh)
Clc1ccc(-n2nnc(-c3ncc[nH]3)n2)cc1Cl	none (no result: Cycloheximide cs, Shiga inhibitor, SARS PLpro yeast, NS1 function inh, LmPK inh)
CSc1nsc(SCc2ccc(F)cc2)n1	Cycloheximide cs 13
CN(C)c1nccc(N(Cc2ccccc2)Cc2ccccc2)c1C#N	Cycloheximide cs 36, Shiga inhibitor 94
COC(=O)C1(CC2CC(c3ccncc3)=NO2)CCN(C(=O)OC(C)(C)C)CC1 (configuration not stated)	none (no result: Cycloheximide cs, Shiga inhibitor, NS1 function inh, LmPK inh)
Cc1ccc(NC(=O)CC(C)S(=O)(=O)c2ccc3c(c2)NC(=O)CO3)c(C)c1 (configuration not stated)	none (no result: Cycloheximide cs, Shiga inhibitor, SARS PLpro yeast, NS1 function inh, LmPK inh)
CC(=O)c1sc(NC(=O)Cc2c(F)cccc2Cl)nc1C	none
CC(C)OCCCNC(=S)NNC(=O)c1ccc(Cl)c(Cl)c1	Cycloheximide cs 29, Shiga inhibitor 66
CCc1nc2c(sc3nc4c(cc32)COC(C)(C)C4)c(=O)n1CCN(CC)CC	none
CC1(C)C2CC[C@]1(C)[C@@H](O)C2	none (no result: Cycloheximide cs, Shiga inhibitor, SARS PLpro yeast, NS1 function inh, LmPK inh)
Nc1cc(-c2ccco2)no1	none
CCCC(=O)Nc1cccc(NC(=O)c2ccc3c(c2)OCCO3)c1	Cycloheximide cs 23, Shiga inhibitor 64
O=C(Nc1ccc(N2CCCCCC2)cc1)c1ccccc1Cl	Cycloheximide cs 34, Shiga inhibitor 53
